In PubChem BioAssay:
Activity calls are given as the source filed them.

Key:
Albumin (Bos taurus) = Albumin (Bos taurus) (UniProt P02769); test: compounds binding labelled BSA control protein – biochemical, small-molecule microarray, Alexa647 label, 635/667 nm fluorescence, artefact control for SMM control protein annotation, profiling panel (AID 1118); details: BSA-A647 binding, fluorescence 635 nm, higher = more signal;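 note: score merges 667 nm emission intensity and signal-to-noise per printed compound spot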
Sequence of Albumin (Bos taurus) (P02769 whole entry, looked up): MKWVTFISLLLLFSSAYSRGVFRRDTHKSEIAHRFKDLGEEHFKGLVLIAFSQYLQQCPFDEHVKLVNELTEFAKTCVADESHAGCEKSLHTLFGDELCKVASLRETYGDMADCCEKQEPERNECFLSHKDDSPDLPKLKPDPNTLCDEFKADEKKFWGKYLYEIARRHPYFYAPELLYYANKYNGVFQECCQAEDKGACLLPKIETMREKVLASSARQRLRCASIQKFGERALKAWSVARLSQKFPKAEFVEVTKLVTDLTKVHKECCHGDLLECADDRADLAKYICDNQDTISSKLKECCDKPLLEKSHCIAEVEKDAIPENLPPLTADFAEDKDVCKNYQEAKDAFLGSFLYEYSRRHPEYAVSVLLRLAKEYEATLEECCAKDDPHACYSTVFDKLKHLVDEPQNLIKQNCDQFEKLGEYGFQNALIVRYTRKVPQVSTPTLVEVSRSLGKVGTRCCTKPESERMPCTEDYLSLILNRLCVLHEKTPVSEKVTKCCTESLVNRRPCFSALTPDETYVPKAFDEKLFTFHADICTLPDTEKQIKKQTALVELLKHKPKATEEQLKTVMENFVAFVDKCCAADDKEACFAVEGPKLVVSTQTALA

[1] = probe aXIP binding to arrayed compounds – biochemical, NeuroSMM set, 635/667 nm fluorescence, primary screen (AID 1119); details: small-molecule microarray, higher = more signal, called active from +8 up or from −8 down;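 note: probe is the protein aXip251-270 applied at 1 µg/mL to compound-printed slides; binding of probe to printed compounds measured as 667 nm fluorescence plus signal to noise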
[2] = probe aNOTCH3 binding on compound microarray – biochemical, small-molecule microarray, 635/667 nm fluorescence, primary screen (AID 1120); details: higher = more signal;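 note: probe is a biotin-tagged antibody raised against NOTCH3 rather than NOTCH3 protein; score merges spot fluorescence near 667 nm with spot signal to noise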
[3] = probe aNOTCH2 binding on compound microarray – biochemical, small-molecule microarray, 635/667 nm fluorescence, primary screen (AID 1121); details: higher = more signal;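 note: score merges feature fluorescence read at 667 nm with its signal to noise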
[4] = molecular target: Carbonic anhydrase 2 (Homo sapiens) (UniProt P00918); test: compounds binding carbonic anhydrase 2 – biochemical, small-molecule microarray, Alexa647-labelled CAII, profiling panel (AID 1122); details: CAII-A647 binding fluorescence, higher = more signal
[5] = COS7 lysate on small-molecule microarray, probe aHis, 635 nm (AID 1123); details: COS7 cell lysate, fluorescence, higher = more signal;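 note: z-score combines 667nm fluorescence intensity with signal-to-noise per printed compound spot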
[6] = probe aLAP1 signal on lysate-treated microarray – cell lysate, small-molecule microarray, COS7 lysate, primary screen (AID 1124); details: probe aLAP1, fluorescence, higher = more signal;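 note: lysate comes from COS7 cells expressing LAP1 and is applied at 0.3 µg/mL; score merges spot fluorescence near 667 nm with signal-to-noise over triplicate slides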
Sam68 (KHDRBS1) = test: compounds binding KHDRBS1 protein – biochemical, small-molecule microarray, 635 nm fluorescence, primary screen (AID 1125); details: higher = more signal;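 note: score merges 667 nm channel intensity with signal to noise over triplicate slides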
[7] = tested on: Chordin-like protein 2 (CHRDL2); test: compounds binding chordin-like 2 – biochemical, small-molecule microarray, 635 nm fluorescence, primary screen (AID 1126); details: fluorescence 635 nm, higher = more signal;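 note: printed compound slides probed with Chrdl2 protein at 4 µg/mL for 1 h at 4 C; score merges 667 nm emission intensity with signal to noise over three replicate slides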
[8] = molecular target: Concanavalin-A (Canavalia ensiformis) (UniProt P02866); test: compounds binding concanavalin A lectin – biochemical, small-molecule microarray, Alexa647 label, 635 nm, artefact control for SMM control protein annotation, primary screen (AID 1127); details: ConA-A647 binding fluorescence, higher = more signal;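 note: z combines 667 nm emission intensity with signal-to-noise across three replicate slides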
Sequence of Concanavalin-A (Canavalia ensiformis) (P02866 whole entry, looked up): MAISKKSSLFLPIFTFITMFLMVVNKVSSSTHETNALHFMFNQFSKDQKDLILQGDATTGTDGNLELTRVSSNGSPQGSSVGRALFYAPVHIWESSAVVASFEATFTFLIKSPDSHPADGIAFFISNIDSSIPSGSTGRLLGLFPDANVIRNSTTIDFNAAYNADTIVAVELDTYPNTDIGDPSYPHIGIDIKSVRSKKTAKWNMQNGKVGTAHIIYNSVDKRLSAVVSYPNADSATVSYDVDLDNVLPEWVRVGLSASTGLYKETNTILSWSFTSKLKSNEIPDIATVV

[9] = compounds binding Alexa647 anti-His antibody – biochemical, small-molecule microarray, 635 nm fluorescence, artefact control for SMM control protein annotation, primary screen (AID 1128); details: higher = more signal;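 note: score merges feature fluorescence with signal-to-noise for each printed compound spot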
[10] = tested on: Human papillomavirus type 1a E7 protein (residues 1-88); test: HPV1a E7 small-molecule binders, primary screen, biochemical, small-molecule microarray, residues 1-88, 635 nm (AID 1129); details: small-molecule microarray binding, fluorescence 635 nm; higher = more signal
[11] = molecular target: Focal adhesion kinase 1 (Homo sapiens) (UniProt Q05397); test: PTK2 protein binding on printed compound slides – biochemical, small-molecule microarray, 635/667 nm fluorescence, BSA, DTT, primary screen (AID 1130); details: 635 nm fluorescence, higher = more signal;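 note: composite of spot emission at 667 nm and signal to noise over triplicate slides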
Sequence of Focal adhesion kinase 1 (Homo sapiens) (Q05397 whole entry, looked up): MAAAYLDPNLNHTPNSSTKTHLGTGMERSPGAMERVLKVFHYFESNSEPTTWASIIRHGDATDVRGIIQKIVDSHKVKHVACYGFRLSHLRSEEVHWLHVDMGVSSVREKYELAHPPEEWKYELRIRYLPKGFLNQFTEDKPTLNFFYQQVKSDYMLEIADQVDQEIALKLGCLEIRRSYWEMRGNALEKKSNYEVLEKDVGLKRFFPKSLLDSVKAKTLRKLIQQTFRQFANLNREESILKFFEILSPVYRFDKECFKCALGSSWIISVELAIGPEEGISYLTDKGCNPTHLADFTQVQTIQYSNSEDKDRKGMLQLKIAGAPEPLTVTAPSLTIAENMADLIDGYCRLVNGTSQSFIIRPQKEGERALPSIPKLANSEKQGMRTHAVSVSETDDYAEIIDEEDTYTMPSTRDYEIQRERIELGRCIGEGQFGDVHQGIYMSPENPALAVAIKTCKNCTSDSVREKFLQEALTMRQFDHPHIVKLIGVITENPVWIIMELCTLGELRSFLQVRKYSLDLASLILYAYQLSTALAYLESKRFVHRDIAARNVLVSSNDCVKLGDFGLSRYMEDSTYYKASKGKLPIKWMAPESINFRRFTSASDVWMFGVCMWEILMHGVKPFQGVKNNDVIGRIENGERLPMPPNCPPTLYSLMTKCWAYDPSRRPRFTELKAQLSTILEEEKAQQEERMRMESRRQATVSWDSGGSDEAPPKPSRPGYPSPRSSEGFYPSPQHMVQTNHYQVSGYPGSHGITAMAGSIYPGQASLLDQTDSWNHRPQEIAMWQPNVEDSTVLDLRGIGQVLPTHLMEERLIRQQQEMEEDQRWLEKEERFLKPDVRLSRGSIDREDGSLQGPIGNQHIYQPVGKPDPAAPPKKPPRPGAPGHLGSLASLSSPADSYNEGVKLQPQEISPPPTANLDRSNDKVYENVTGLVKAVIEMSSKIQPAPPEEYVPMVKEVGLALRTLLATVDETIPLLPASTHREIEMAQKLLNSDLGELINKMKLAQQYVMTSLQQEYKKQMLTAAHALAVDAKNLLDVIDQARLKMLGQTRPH

[12] = tested on: Fibrinogen (Alexa647-labelled); test: Alexa647-fibrinogen binding to printed small molecules – biochemical, small-molecule microarray, 635/667 nm fluorescence, artefact control for SMM control-protein annotation, profiling panel (AID 1131); details: fibrinogen-A647 binding fluorescence, higher = more signal;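 note: z-score merges 667 nm fluorescence with per-spot signal-to-noise over triplicate slides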
[13] = molecular target: Follistatin (Homo sapiens) (UniProt P19883); test: FST protein binding to printed compounds – biochemical, small-molecule microarray, 635/667 nm fluorescence, primary screen (AID 1132); details: 635 nm fluorescence, higher = more signal
Sequence of Follistatin (Homo sapiens) (P19883 whole entry, looked up): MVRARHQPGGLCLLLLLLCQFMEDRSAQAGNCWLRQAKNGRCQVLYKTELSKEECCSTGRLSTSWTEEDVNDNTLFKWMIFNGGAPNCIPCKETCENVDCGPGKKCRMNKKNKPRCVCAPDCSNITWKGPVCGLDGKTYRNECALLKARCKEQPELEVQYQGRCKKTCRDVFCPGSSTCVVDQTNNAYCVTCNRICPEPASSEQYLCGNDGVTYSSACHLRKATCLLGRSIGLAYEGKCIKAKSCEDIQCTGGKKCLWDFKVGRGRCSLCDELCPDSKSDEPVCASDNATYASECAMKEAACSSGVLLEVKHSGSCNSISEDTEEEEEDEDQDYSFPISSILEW

[14] = molecular target: Fibroblast growth factor 2 (Homo sapiens) (UniProt P09038); test: basic fibroblast growth factor binding to printed compounds – biochemical, small-molecule microarray, 635/667 nm fluorescence, primary screen (AID 1133); details: FGF2, fluorescence 635/667, higher = more signal
Sequence of Fibroblast growth factor 2 (Homo sapiens) (P09038 whole entry, looked up): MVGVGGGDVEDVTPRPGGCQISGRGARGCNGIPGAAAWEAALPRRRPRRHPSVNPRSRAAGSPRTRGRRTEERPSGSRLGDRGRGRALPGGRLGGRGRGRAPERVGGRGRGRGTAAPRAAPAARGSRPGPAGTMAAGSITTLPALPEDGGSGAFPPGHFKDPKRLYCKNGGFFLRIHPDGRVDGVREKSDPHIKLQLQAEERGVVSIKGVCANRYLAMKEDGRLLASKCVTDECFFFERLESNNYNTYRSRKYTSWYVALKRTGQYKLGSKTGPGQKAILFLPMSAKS

[15] = JC-1 mitochondrial potential readout, lung cancer cells – cell-based, A549, JC-1 fluorescence, basal, 24 h, 100 nL, profiling panel (AID 1138); details: higher = more signal;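 note: A549 lung adenocarcinoma cells under basal conditions with no added stimulus; test concentration not given here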
Lefty1 = Lefty1 protein binding to printed compounds – biochemical, small-molecule microarray, 635/667 nm fluorescence, primary screen (AID 1139); details: fluorescence 635/667, higher = more signal
[16] = tested on: wheat germ agglutinin (Triticum aestivum), Alexa647-labelled; test: Alexa647-WGA lectin binding to printed small molecules – biochemical, small-molecule microarray, 635/667 nm fluorescence, artefact control for SMM control-protein annotation, profiling panel (AID 1140); details: WGA-A647 binding, 635 nm fluorescence, higher = more signal;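 note: score merges 667 nm feature emission with signal to noise over triplicate slides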
[17] = molecular target: Luciferin 4-monooxygenase (Photinus pyralis) (UniProt P08659); test: inhibition of purified Photinus pyralis luciferase – biochemical, luminescence, purified enzyme, 2006 set, primary screen (AID 1141); details: purified firefly luciferase, SteadyGlo luminescence, 30 min; higher = more signal, called active from +8 up or from −8 down;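 note: cell-free assay with purified firefly luciferase at 100 ng per well in PBS; test concentration not given here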
Sequence of Luciferin 4-monooxygenase (Photinus pyralis) (P08659 whole entry, looked up): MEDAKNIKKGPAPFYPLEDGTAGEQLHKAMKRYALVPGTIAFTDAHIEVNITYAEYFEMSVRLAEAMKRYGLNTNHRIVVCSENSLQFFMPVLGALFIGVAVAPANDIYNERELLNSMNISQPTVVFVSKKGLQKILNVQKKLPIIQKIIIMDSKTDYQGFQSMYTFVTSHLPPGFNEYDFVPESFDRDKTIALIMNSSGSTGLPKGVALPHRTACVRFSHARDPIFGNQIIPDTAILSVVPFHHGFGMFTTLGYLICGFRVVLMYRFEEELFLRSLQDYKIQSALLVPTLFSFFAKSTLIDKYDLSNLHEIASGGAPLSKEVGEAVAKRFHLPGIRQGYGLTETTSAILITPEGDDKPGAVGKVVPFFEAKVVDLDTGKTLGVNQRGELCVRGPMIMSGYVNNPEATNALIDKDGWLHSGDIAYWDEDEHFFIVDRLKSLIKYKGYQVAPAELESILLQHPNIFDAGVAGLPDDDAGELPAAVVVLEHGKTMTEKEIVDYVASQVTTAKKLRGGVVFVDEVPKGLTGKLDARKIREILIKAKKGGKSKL

Compound | composite z-score (Albumin (Bos taurus)) | composite Z-score [1] | composite z-score [2] | composite z-score [3] | composite z-score [4] | composite z-score [5] | composite z-score [6] | composite z-score (Sam68 (KHDRBS1)) | composite z-score [7] | composite z-score [8] | composite z-score [9] | composite z-score [10] | composite z-score [11] | composite z-score [12] | composite z-score [13] | composite z-score [14] | z-score [15] | composite z-score (Lefty1) | composite z-score [16] | z-score [17]
C=CCOC(=O)[C@@H]1[C@H]2C(=O)O[C@H](c3ccccc3)[C@H](c3ccccc3)N2[C@H](c2ccc(OCCOC(=O)[C@H]3C[C@H]4C(=O)N5CCC[C@H]5C(=O)N4[C@H]3c3cccc(OCCO)c3)cc2)[C@@]12C(=O)Nc1ccc(I)cc12 | -0.638 | 1.17 (inactive) | -0.0328 | -0.0228 | 0.219 | 0.942 | 0.448 | 1.3 | 1.02 | 1.17 | 1.04 | 0.994 | 0.746 | 0.241 | 1.4 | 1.38 | -1.32 | 1.44 | 0.555 | 0.0266 (inactive)
COc1ccc([Si](C)(C)[C@@H]2[C@@H](CC(=O)N3Cc4ccccc4C[C@H]3CO)O[C@]3(C(=O)N(Cc4cccc(N5CCOC5=O)c4)c4ccccc43)[C@H]2C)cc1 | -0.699 | 0.844 (inactive) | 0.0016 | -0.117 | 0.038 | 0.479 | 0.333 | 1.1 | 1.32 | 0.844 | 1.23 | 0.402 | 0.0975 | 0.0735 | 1.41 | 1.4 | -0.661 | 1.54 | -0.244 | 0.274 (inactive)
CC(C)=CCCC(C)=CC(O)C1C=CC2C(=O)NC(=O)C2N1Nc1ccccn1 (stereo not given) | 0.408 | 0.992 (inactive) | 0.254 | 0.0047 | 0.725 | 0.39 | 0.969 | 1.25 | 1.43 | 0.932 | 1.97 | 1.08 | -0.097 | 0.868 | 1.39 | 1.7 | 0.966 | 1.54 | 0.73 | -1.17 (inactive)
COC(=O)C1=CC(CCCO)=CC(c2cccs2)N(Cc2cc3c(cc2Br)OCO3)C=C1C(=O)OC (stereo not given) | 0.739 | 1.26 (inactive) | 0.062 | -0.0645 | 0.769 | 2.43 | 0.0385 | 1.3 | 0.249 | 1.21 | 2.57 | 1.25 | 0.87 | 0.999 | 1.08 | 1.43 | 1.33 | 0.273 | 1.13 | -1.39 (inactive)
CC1CC/C=C\[C@H]2OC34C=CCN(c5ccc(Cl)cc5)C(=O)[C@H]3N(CCCCCCO)C(=O)[C@]4(C)C2C(=O)O1 (stereo not given in full) | -0.685 | 0.0185 (inactive) | -0.314 | 0.309 | 0.3 | 0.383 | -0.17 | -0.552 | -0.742 | -0.241 | 0.867 | -0.629 | -0.487 | -0.87 | -0.518 | -0.662 | 1 | -0.629 | -0.988 | -1.55 (inactive)
COC(=O)C(CC#Cc1ccc2c(c1)[C@]1(C(=O)N2)[C@H](c2ccc(OCCO)cc2)N2[C@H](c3ccccc3)[C@H](c3ccccc3)OC(=O)[C@H]2[C@@H]1C(=O)N1CCCCCCC1)C(=O)OC | 0.576 | 4.71 (inactive) | 1.75 | 0.967 | 0.933 | 3.5 | 1.65 | 1.3 | 1.52 | 1.21 | 2.65 | 1.17 | 2.67 | 0.68 | 1.45 | 0.724 | -1.39 | 1.24 | 1.46 | -0.596 (inactive)
CN(C)CCCC[C@@H]1NC(=O)[C@@H]2C[C@H](C(=O)NCCCCCCNC(=O)CS)[C@H](c3ccc(O)cc3)N2C1=O | -0.868 | 0.0804 (inactive) | -0.0682 | -0.112 | 0.538 | 1.06 | 0.338 | 0.952 | 1.15 | 1.08 | 2.26 | 0.91 | 0.335 | 0.767 | 1.31 | 1.87 | -0.15 | 1.38 | -0.204 | -0.25 (inactive)
C=CC[C@@]1(C(=O)OC)N=C(c2ccc(OCCCO)cc2)O[C@@H]1c1ccccc1N=[N+]=[N-] | -1.11 | 0.721 (inactive) | 0.477 | 0.12 | 0.475 | 2.76 | 0.568 | 1.29 | 1.33 | 0.896 | 2.37 | 1.24 | 0.568 | 0.159 | 1.41 | 1.66 | 0.311 | 0.53 | 0.874 | -6.39 (inactive)
C=C(CCCC)/C(=C/C[C@H](OC(=O)c1ccncc1)c1cccc(OCCO)c1)c1cnc2ccccc2c1 | 0.677 | -0.12 (inactive) | 0.211 | -0.0649 | 0.861 | 1.17 | 0.423 | 1.26 | 0.51 | 0.831 | 0.13 | 1.1 | 0.469 | 0.957 | 1.11 | 0.688 | 2.01 | 1.07 | 0.851 | -0.78 (inactive)
COC(=O)[C@@]1(Cc2ccc(OC)cc2)[C@H]2c3cc(C(=O)N(C)C)[nH]c3C[C@H]2CN1C(=O)c1ccccc1 | 0.0277 | 0.184 (inactive) | -0.0477 | 0.013 | 0.742 | 0.1 | -0.106 | -1.13 | -0.372 | 0.0575 | 0.279 | -0.154 | 0.0999 | 0.804 | -0.205 | -0.738 | 0.638 | -0.275 | 0.895 | 0.0806 (inactive)
O=C1OCCC=C[C@H]2OC34C=CCN(c5ccc6ccccc6c5)C(=O)[C@H]3N(CCO)C(=O)[C@@H]4C12 (stereo not given in full) | -0.594 | 0.465 (inactive) | -0.571 | -0.445 | 0.368 | -0.237 | -0.162 | -0.362 | -0.976 | -0.403 | -0.75 | -0.803 | -0.101 | -0.318 | -0.129 | -0.909 | -0.522 | -0.472 | -0.117 | -0.207 (inactive)
